Assay results published in PubChem BioAssay.
“And” between values parts separate entries of the source, which are not always exact repeats. Identical values can stand only once. Inconclusive results are not listed. The source made the active and inactive calls.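 How the source made its calls, unless noted: active means normalized viability below 100% at a tested concentration; inactive means the rest.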

Legend:
[1] = growth inhibition of DIPG glioma cells, dose response, cell-based, SU-DIPG-XVII, MIPE5.0, CellTiter-Glo, qHTS (AID 1347060; cut-off not given, nearly all actives have AC50 up to about 26 µM;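 on AC50: cells exposed to compound for 48 hours before viability readout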); details: SU-DIPG-XVII viability, CellTiter-Glo ATP luminescence
[2] = growth inhibition of DIPG glioma cells, dose response, cell-based, SU-DIPG-XIII, MIPE4.0, CellTiter-Glo, qHTS (AID 1347061; cut-off not given, nearly all actives have AC50 up to about 37 µM;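 further: cells exposed to compound for 48 hours before readout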); details: SU-DIPG-XIII viability, CellTiter-Glo ATP luminescence
[3] = growth inhibition of DIPG glioma cells, dose response, cell-based, JHH-DIPG-1, MIPE4.0, CellTiter-Glo, qHTS (AID 1347062; cut-off not given, nearly all actives have AC50 up to about 27 µM;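 on AC50: cells exposed to compound for two days before readout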); details: JHH-DIPG-1 viability, CellTiter-Glo ATP luminescence
[4] = growth inhibition of DIPG glioma cells, dose response, cell-based, SU-DIPG-IV, MIPE4.0, CellTiter-Glo, qHTS (AID 1347063; cut-off not given, nearly all actives have AC50 up to about 30 µM;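 further: compound exposure lasted 48 hours before the viability readout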); details: SU-DIPG-IV viability, CellTiter-Glo ATP luminescence
[5] = SU-DIPG-VI glioma cell viability, MIPE4.0 library, CellTiter-Glo luminescence, qHTS (AID 1347066; cut-off not given, nearly all actives have AC50 up to about 30 µM;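 further: cells exposed to compound for 48 hours before readout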); details: CellTiter-Glo ATP luminescence
[6] = JHH-DIPG-1 glioma cell viability, MIPE5.0 library, CellTiter-Glo luminescence, qHTS (AID 1347067; cut-off not given, nearly all actives have AC50 up to about 26 µM;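 further: cells exposed to compound for 48 hours before readout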); details: JHH-DIPG-1 glioma viability, CellTiter-Glo ATP luminescence
[7] = SU-DIPG-XXV glioma cell viability, MIPE5.0 library, qHTS (AID 1347068; cut-off not given, nearly all actives have IC50 up to about 30 µM;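 on IC50: cells exposed to compound for 48 hours before viability readout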)
[8] = growth inhibition of DIPG glioma cells, dose response, cell-based, SU-DIPG-XIII, MIPE5.0, CellTiter-Glo, qHTS (AID 1347064; cut-off not given, nearly all actives have AC50 up to about 23 µM;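 on AC50: cells exposed to compound for 48 hours before the viability read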); details: SU-DIPG-XIII viability, CellTiter-Glo ATP luminescence
[9] = viability loss in pontine glioma line – cell-based, SU-DIPG-XXV, MIPE5.0, CellTiter-Glo, qHTS, dose response (AID 1347065; cut-off not given, nearly all actives have AC50 up to about 26 µM;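 further: cells exposed to compound for 48 hours before ATP readout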); details: CellTiter-Glo ATP luminescence
[10] = sensitizers of A549 cells to miR-34 induction, primary screen, imaging, A549 dox-inducible miR-34, nuclei and caspase counts (AID 1347080;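 active means compounds whose cell count with miR-34 switched on is under 0.7 times the count with it off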); details: A549 miR-34 inducible, Hoechst nuclei count, 48 h
[11] = survival rescue of mitochondrial mutant cells in low glucose, primary screen, MELAS cybrids, Rieske KO mouse fibroblasts, CellTiter-Glo (AID 1508586;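 active means mean z-score across replicates of 1.96 or higher in either the MELAS or the Rieske mutant cell line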;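 further: z relative to plate mean and SD of compound and empty wells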)
[12] = modifiers of HSF1 nuclear foci, imaging, Selleck Cancer Library (AID 1347162; in the data active means plate-normalised HSF1 focus index below about 0.46); details: human cells, at 10 µM; SSMD: measured here: HSF1 foci SSMD mean; cell count: measured here: cell number; plate-normalised HSF1 focus index: stronger effect = lower value
[13] = ovarian cancer cell viability with rucaparib, profiling panel, oncology-focused library, rucaparib conditional (AID 1508598); details: patient-derived ovarian cancer cells, CellTiter-Glo viability, 144 h, stronger effect = lower value
[14] = stronger effect = lower value, cell number ratio, induced over uninduced
[15] = measured here: relative caspase fold change +Dox/-Dox
[16] = measured here: total cells with miR-34 induction, stronger effect = lower value
[17] = measured here: total cells without miR-34 induction
[18] = MELAS cybrid survival, CellTiter-Glo 48 h, stronger effect = higher value
[19] = Rieske KO mouse fibroblast survival, CellTiter-Glo 72 h
[20] = at 0.000305 µM, OCI-C5x cells, with rucaparib 10 µM, 100% = cells with rucaparib alone
[21] = at 0.000305 µM, OCI-C5x cells, without rucaparib
[22] = at 0.000305 µM, OCI-P5x cells, with rucaparib 20 µM, 100% = cells with rucaparib alone
[23] = at 0.000305 µM, OCI-P5x cells, without rucaparib
[24] = at 0.00122 µM, OCI-C5x cells, with rucaparib 10 µM, 100% = cells with rucaparib alone
[25] = at 0.00122 µM, OCI-C5x cells, without rucaparib
[26] = at 0.00122 µM, OCI-P5x cells, with rucaparib 20 µM, 100% = cells with rucaparib alone
[27] = at 0.00122 µM, OCI-P5x cells, without rucaparib
[28] = at 0.00488 µM, OCI-C5x cells, with rucaparib 10 µM, 100% = cells with rucaparib alone
[29] = at 0.00488 µM, OCI-C5x cells, without rucaparib
[30] = at 0.00488 µM, OCI-P5x cells, with rucaparib 20 µM, 100% = cells with rucaparib alone
[31] = at 0.00488 µM, OCI-P5x cells, without rucaparib
[32] = at 0.0195 µM, OCI-C5x cells, with rucaparib 10 µM, 100% = cells with rucaparib alone
[33] = at 0.0195 µM, OCI-C5x cells, without rucaparib
[34] = at 0.0195 µM, OCI-P5x cells, with rucaparib 20 µM, 100% = cells with rucaparib alone
[35] = at 0.0195 µM, OCI-P5x cells, without rucaparib
[36] = at 0.0781 µM, OCI-C5x cells, with rucaparib 10 µM, 100% = cells with rucaparib alone
[37] = at 0.0781 µM, OCI-C5x cells, without rucaparib
[38] = at 0.0781 µM, OCI-P5x cells, with rucaparib 20 µM, 100% = cells with rucaparib alone
[39] = at 0.0781 µM, OCI-P5x cells, without rucaparib
[40] = at 0.313 µM, OCI-C5x cells, with rucaparib 10 µM, 100% = cells with rucaparib alone
[41] = at 0.313 µM, OCI-C5x cells, without rucaparib
[42] = at 0.313 µM, OCI-P5x cells, with rucaparib 20 µM, 100% = cells with rucaparib alone
[43] = at 0.313 µM, OCI-P5x cells, without rucaparib
[44] = at 1.25 µM, OCI-C5x cells, with rucaparib 10 µM, 100% = cells with rucaparib alone
[45] = at 1.25 µM, OCI-C5x cells, without rucaparib
[46] = at 1.25 µM, OCI-P5x cells, with rucaparib 20 µM, 100% = cells with rucaparib alone
[47] = at 1.25 µM, OCI-P5x cells, without rucaparib
[48] = at 5 µM, OCI-C5x cells, with rucaparib 10 µM, 100% = cells with rucaparib alone
[49] = at 5 µM, OCI-C5x cells, without rucaparib
[50] = at 5 µM, OCI-P5x cells, with rucaparib 20 µM, 100% = cells with rucaparib alone
[51] = at 5 µM, OCI-P5x cells, without rucaparib

O=C(O)c1ccc(O)c2ncc(N3CCOCC3)cc12
active: AC50 [2] 26.4 µM | AC50 [4] 23.5 µM | AC50 [5] 26.4 µM | AC50 [6] 23.5 µM
inactive: outcome [1] | outcome [3] | outcome [7]

Cc1cnc(-c2cc(N3CCN(C(=O)CCS(C)(=O)=O)CC3)ncc2Cl)c(C)c1
0.666: fold change [10, 15]
8550: cell count [10, 16]
10000: cell count [10, 17]
inactive: outcome [1] | outcome [2] | outcome [4] | outcome [8] | outcome [9] | outcome [5] | outcome [6] | outcome [7] | fold change [10, 14] 0.856 | z-score [11, 18] -0.296
0.28: z-score [11, 19]

C[C@@]1(C(=O)Nc2ccc(F)nc2)CCCN1c1nc(Nc2cc(C3CC3)[nH]n2)c2cccn2n1
active: AC50 [1] 0.263 µM | AC50 [2] 7.43 µM | AC50 [4] 0.0833 µM | AC50 [8] 0.0209 µM | AC50 [9] 0.0132 µM | AC50 [6] 0.186 µM | IC50 [7] 0.0742 µM

CC1(C)S[C@H]2[C@H](NC(=O)[C@@H](N)c3ccc(O)cc3)C(=O)N2[C@H]1C(=O)O
active: AC50 [2] 23.5 µM | AC50 [3] 1.32 µM
inactive: outcome [1] | outcome [9] | outcome [5] | outcome [6] | outcome [7]

COc1ccc(-n2c(C)c([N+](=O)[O-])c3ccc(O)cc32)cc1
active: AC50 [2] 4.69 µM
6450: cell count [10, 16]
7330: cell count [10, 17]
0.334: fold change [10, 15]
inactive: outcome [1] | outcome [3] | outcome [9] | outcome [5] | outcome [6] | outcome [7] | fold change [10, 14] 0.881 | z-score [11, 18] 0.252
-3.43: z-score [11, 19]

Cn1cnc2c(F)c(Nc3ccc(Br)cc3F)c(C(=O)NOCCO)cc21
-0.207: z-score [11, 19]
4540: cell count [10, 17]
0.664: fold change [10, 15]
4350: cell count [10, 16]
active: AC50 [1] 3.72 µM | AC50 [2] 4.18 µM | AC50 [3] 6.62 µM | AC50 [9] 5.25 µM | AC50 [6] 0.833 µM
inactive: outcome [5] | fold change [10, 14] 0.958 | z-score [11, 18] 0.0149

Cc1cc(Nc2nc(N[C@@H](C)c3ccc(F)cc3)c(C#N)cc2F)n[nH]1
active: AC50 [1] 0.934 µM | AC50 [2] 20.9 µM | AC50 [4] 5.9 µM | AC50 [8] 4.68 µM | AC50 [9] 1.32 µM | AC50 [5] 23.5 µM | AC50 [6] 5.9 µM | IC50 [7] 5.25 µM

CC1CCC(C(=O)N(c2cc(C#CC(C)(C)C)sc2C(=O)O)C2CCC(O)CC2)CC1 (configuration not stated)
8210: cell count [10, 17]
inactive: outcome [2] | outcome [3] | fold change [10, 14] 0.937 | z-score [11, 18] 0.177
7690: cell count [10, 16]
-0.0881: z-score [11, 19]
active: AC50 [1] 26.3 µM | AC50 [6] 23.5 µM
0.832: fold change [10, 15]

Cc1ccc([C@@H]2O[C@H](CO)[C@@H](O)[C@H](O)[C@H]2O)cc1Cc1ccc(-c2ccc(F)cc2)s1
7420: cell count [12]
inactive: outcome [1] | outcome [2] | outcome [3] | outcome [8] | outcome [5] | plate-normalised HSF1 focus index [12] 1.01 | viability [13, 20] 120% | viability [13, 21] 109% | viability [13, 24] 120% | viability [13, 25] 120% | viability [13, 26] 109% | viability [13, 28] 115% | viability [13, 29] 118% | viability [13, 30] 108% | viability [13, 32] 105% | viability [13, 33] 108% | viability [13, 34] 108% | viability [13, 35] 103% | viability [13, 36] 114% | viability [13, 37] 128% | viability [13, 38] 109% | viability [13, 39] 102% | viability [13, 40] 117% | viability [13, 41] 122% | viability [13, 42] 114% | viability [13, 43] 110% | viability [13, 44] 119% | viability [13, 45] 122% | viability [13, 46] 109% | viability [13, 47] 108% | viability [13, 48] 117% | viability [13, 49] 129% | viability [13, 50] 105% | viability [13, 51] 115%
active: viability [13, 22] 98.8% | viability [13, 23] 97.6% | viability [13, 27] 93.8% | viability [13, 31] 99.4%
0.238: SSMD [12]

Cc1cccc(-c2[nH]c(C(C)(C)C)nc2-c2ccc3nccnc3c2)n1
-0.927: z-score [11, 19]
active: AC50 [2] 2.35 µM | AC50 [4] 20.9 µM | AC50 [8] 9.34 µM | AC50 [9] 10.5 µM | AC50 [5] 4.69 µM | AC50 [6] 5.9 µM | viability [13, 23] 95.1% | viability [13, 26] 100% | viability [13, 27] 98.3% | viability [13, 30] 99.5% | viability [13, 31] 98.9% | viability [13, 35] 95% | viability [13, 39] 97.3% | viability [13, 47] 98.6% | viability [13, 51] 90.7%
4050 and 3910: cell count [10, 17]
0.491 and 0.704: fold change [10, 15]
7730: cell count [12]
1.52: SSMD [12]
inactive: outcome [1] | outcome [7] | fold change [10, 14] 1.02 and 0.895 | plate-normalised HSF1 focus index [12] 1.09 | z-score [11, 18] -0.318 | viability [13, 20] 121% | viability [13, 21] 111% | viability [13, 22] 101% | viability [13, 24] 106% | viability [13, 25] 112% | viability [13, 28] 120% | viability [13, 29] 113% | viability [13, 32] 119% | viability [13, 33] 116% | viability [13, 34] 103% | viability [13, 36] 121% | viability [13, 37] 111% | viability [13, 38] 101% | viability [13, 40] 119% | viability [13, 41] 111% | viability [13, 42] 112% | viability [13, 43] 102% | viability [13, 44] 124% | viability [13, 45] 117% | viability [13, 46] 121% | viability [13, 48] 139% | viability [13, 49] 142% | viability [13, 50] 120%
4120 and 3500: cell count [10, 16]
